Screening data (PubChem)
TDP43 rescue: TDP-43 toxicity inhibition in yeast | TDP-43 expressing yeast growth rescue, BacTiter-Glo, 24 h | Potency, µM (series often up to 46.1 µM), inactives show top-dose growth rescue (activation), usual class: activators | 410,000 compounds, 1.8% hits | AID 652104; also: potency is read from the fitted curve at half-maximal effect; % of control where 0% means no effect; nearly all actives have a fitted effect of over 50% in size
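Readout is BacTiter-Glo luminescence of cell growth, so inhibitors register as activators. TDP-43-expressing yeast at OD600=0.02 in galactose medium, after raffinose pregrowth to mid-log, were incubated with compound for 24 hr at 30 deg C.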
aSyn yeast inh: rescues yeast growth from alpha-synuclein toxicity | AID 652106 | Yeast expressing alpha-synuclein, growth rescue, BacTiter-Glo, 24 h | 370,000 compounds, 0.14% hits | Potency, µM (top dose mostly 46.1 µM), for inactives: at the highest dose growth rescue (activation), actives largely listed as activators; also: potency is read from the fitted curve at half-maximal effect; % of control where 0% means no effect; nearly all actives have a fitted effect of over 65% in size
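Screening used galactose-induced yeast with toxic alpha-synuclein levels, exposed to compound for 24 hr at 30 deg C. Cell growth, read with BacTiter-Glo luminescence, gave the measured signal.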
Abeta yeast res: compounds reversing amyloid beta toxicity in yeast; yeast expressing A-beta42, growth rescue, OD600, 48 h; response scale: 0% DMSO, 100% iron-clioquinol control; Potency, µM (titrated, usually from 46.1 µM), hits mostly activators; 410,000 compounds, 0.063% hits; AID 1347071; also: potency is read from the fitted curve at half-maximal effect; nearly all actives have a fitted effect of over 55% in size
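Yeast growth medium received pinned compounds, then yeast cells expressing toxic A-beta were added; plates incubated at 30 C for 48 hr. Growth read as absorbance at 600 nm, normalized to DMSO and equimolar FeCl3 plus clioquinol controls.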
FUS suppressor: FUS proteinopathy suppression in yeast. S. cerevisiae FUS-expressing, growth rescue, OD600, 24 h. Potency, µM (series often up to 76.6 µM), usual class: activators. 390,000 compounds, 0.24% hits;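 also: potency is read from the fitted curve at half-maximal effect; plate controls were DMSO vehicle for no effect and reference control for full effect; nearly all actives have a fitted effect of over 55% in size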
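Toxicity suppression screen in FUS-yeast. Cells induced with 2% galactose, starting OD 0.005, treated 24hr at 30C with compounds at multiple final concentrations; growth by OD600.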
MmCpn inh: blocks the Methanococcus maripaludis chaperonin Mm-Cpn; 330,000 compounds, 0.031% hits; Potency, µM (top dose mostly 76.9 µM), for inactives: at the top dose activity, negative = inhibition, actives largely listed as inhibitors; purified Mm-Cpn ATPase, ADP Transcreener TR-FRET; also: potency is read from the fitted curve at half-maximal effect; % is scaled to controls: 0 for no effect and ±100 for the full control effect; nearly all actives have a fitted effect of over 80% in size
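TR-FRET (320 nm excitation; 590 and 665 nm emission) reports ADP made from 10 uM ATP by 25 nM enzyme; compounds were preincubated 10 min, reaction run 30 min, both at 37°C.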
CCT chaperon mod: modulators of cytosolic chaperonin (CCT/TRiC) activity; purified chaperonin ATPase assay, HTRF ADP detection, 30 min; activity change, % (concentration not given with the values), hits read low; 360,000 compounds, 0.3% hits; in the data active = activity change below about -30%; also: % is scaled to controls: 0 for no effect and ±100 for the full control effect
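TRiC (40 or 20 nM final, by batch activity) in 30 mM Tris pH 7.4, 100 mM KCl, 5 mM MgCl2, 1 mM DTT was treated with compound at 76 uM single dose, then 10 uM ATP, 30 min at 37 °C. ADP was read by HTRF Transcreener.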
Active calls of the source: *; i = inactive; ? = inconclusive; · = not tested or not shown; ! = a repeat was not active. Hits are enriched below; roughly 2.3% of the tested compounds scored in any of these assays. Unless noted, calls follow the shape of the dose curve; as a rule, active = well fitted curve in the direction sought with a large enough effect; inconclusive = small, poorly fitted or top-dose-only effect, or another doubt; inactive = no such curve, though single readings can be large; an effect the other way counts as inactive or inconclusive.

SMILES	TDP43 rescue	aSyn yeast inh	Abeta yeast res	FUS suppressor	MmCpn inh	CCT chaperon mod
Cc1ccc(C(=O)O/N=C/c2ccc3c(c2)OCO3)cc1	16.3%	-3.7%	i	·	-1.1%	-0.5
COc1ccccc1NC(=O)Nc1nc(C(N)Cc2ccc(Cl)cc2)cs1 (stereo not given)	10.6%	-20.6%	i	?	·	-4.2
CCNC(=O)c1c(NC(=O)c2nc(SC)ncc2Cl)sc2c1CCCC2	·	-0.4%	·	·	·	·
O=C(/C=C/c1ccc2c(c1)OCCCO2)c1ccccc1O	12.6µM*	-37.2%	i	·	-1.4%	2.8
Cc1ccc(S(=O)(=O)N2CCN(c3nc(-c4cccs4)nc4c3ncn4COC(=O)C(C)(C)C)CC2)cc1	·	-8.2%	·	·	·	·
O=C(NCCc1csc(-c2ccc(Cl)cc2)n1)c1ccco1	15.8µM*!	-13.9%	i	i	-18.5%	1.0
COc1ccc(OC)c(NC(=O)c2c(NCc3ccc(OC)c(OC)c3)sc3c2CCC(C)C3)c1 (stereo not given)	18.9%	·	i	?	·	·
N#Cc1ncc(C(F)(F)F)cc1Sc1ccc(N)cc1	14.1µM*	6.6%	?	i	0.8%	-1.6
COc1ccc(N2C(=O)N3[C@H](c4ccc(Br)cc4)[C@@H]4C(=O)N(C(C)(C)C)C(=O)[C@@H]4[C@]3(Cc3ccccc3)C2=O)cc1	2.3%	-4.5%	i	12.6µM*	0.3%	-1.3
Cc1c(C)n(Cc2ccc(-c3ccccc3C(=O)O)cc2)c2ccc(C(=O)N[C@@H](C)c3ccc(Br)cc3)cc12	·	·	·	i	·	·
COc1cccc(/C=C2\Oc3cc(OC(=O)N4CCOCC4)ccc3C2=O)c1	-5.5%	1.1%	i	i	0.7%	-3.4
N/C(=N\OC(=O)Cc1ccccc1)c1ccc([N+](=O)[O-])cc1	?	0.3%	i	i	0.8%	-1.3
Cc1ccc(O)c(C(=O)C=Cc2ccccc2)c1	12.6µM*	?	i	·	·	-0.9
O=C(Nc1ccc(C(F)(F)F)cc1)OC1CCC12CCC(c1ccccc1)CC2 (stereo not given)	·	·	·	i	·	·
O=C1Cc2ccccc2C(=O)N1Cc1cccc(Cl)c1	12.6µM*	0.4%	i	i	1.1%	-2.0
CC1COC(=O)C(NNc2ccc(Cl)c(Cl)c2)=N1 (stereo not given)	3.55µM*	13.2%	i	i	0.4%	2.1
CCCCNC(=O)CSc1c2c(nc3ccc(Cl)cc13)CCCC2	?	·	i	i	·	·
COc1ccc(-c2cc(-c3ccccc3)nc3ncnn23)cc1	14.1µM*	9.2%	i	i	-9.0%	-1.5
COc1ccccc1NC(=O)Nc1nc(C(N)Cc2ccccc2)cs1 (stereo not given)	12.3%	4.8%	i	i	·	-30.4*
CN1CCN(c2ccc(-c3cc(NC=O)c4ncc(-c5ccc(F)c(Cl)c5)n4c3)cc2)CC1	23.9%	-0.1%	i	i	·	-4.0
CCOc1ccc(CCN2C(=O)C(=O)N([C@@H](Cc3ccccc3)CN3CCC[C@H]3CN3C(=O)C(=O)NC[C@@H]3Cc3ccccc3)C[C@@H]2Cc2ccc(O)cc2)cc1	7.1%	0.4%	i	15.8µM*	·	-0.6
Cc1ccc2c(c1)-c1c(cnn1CC(=O)NCCc1ccccc1F)CO2	·	·	·	i	·	·
COc1ccc(CCNC(=S)NC(=O)c2ccccc2)cc1OC	18.5%	1.8%	i	i	-4.3%	-3.6
Cc1cc2c([nH]c3ccccc32)c2c1OC(C)(C)C=C2	28.2µM*	1.6%	i	i	0.0%	0.2
C=CCNC(=O)c1nc2ccccc2s1	9.0%	-5.0%	i	i	0.5%	2.2
SMILES	TDP43 rescue	aSyn yeast inh	Abeta yeast res	FUS suppressor	MmCpn inh	CCT chaperon mod
COc1ccccc1C(=O)OCc1c(-c2ccccc2)ncc2ccccc12	25.1µM*	29.6%	i	?	-8.8%	-0.7
CCCCS(=O)(=O)c1oc(-c2ccc(F)cc2)nc1S(=O)(=O)c1ccccc1	14.1µM*	·	i	i	·	·
CC(C)CNC(=O)COC(=O)c1cncc(Br)c1	-18.6%	0.0%	i	4.47µM*	-18.5%	-1.8
CSc1ccccc1NC(=S)NC1CCCC1	27.4%	1.6%	?	i	0.5%	0.9
Nc1nc(SCc2ccc(F)cc2)ns1	12.6µM*	-13.0%	?	i	-0.8%	-1.6
O=C(O/N=C/c1ccc2c(c1)OCO2)c1ccc([N+](=O)[O-])cc1	-4.9%	-0.3%	i	i	-15.0%	-30.6*
COc1ccc(CN2CN3Cc4cc(OC)ccc4C3CS2(=O)=O)cc1 (stereo not given)	·	·	·	i	·	·
CCOc1ccccc1N1CC(C(=O)N(Cc2nnc(-c3ccccc3Cl)o2)C2CC2)CC1=O (stereo not given)	4.6%	4.2%	i	i	-0.2%	-35.6*
Fc1ccccc1Nc1ncnc2c1nnn2Cc1ccccc1	11.2µM*	0.3%	?	i	-1.4%	-0.6
O=C(Nc1ccc(Nc2ccccc2)cc1)c1c(F)c(F)c(F)c(F)c1F	24.6%	-10.3%	i	i	0.8%	1.6
O=C(CCSCc1ccc(Cl)cc1)N1CCN(c2ccccc2F)CC1	?	·	i	i	·	·
CCCOc1ccc(C(=O)N2CCC(Oc3cccnc3)CC2)cc1	·	·	·	i	·	·
CC(C)C[C@H]1CNC(=S)N1C[C@H]1CCCN1C[C@H](CC(C)C)N1C[C@H](CC(C)C)N(CCc2ccccc2)C1=S	28.0%	-31.8%	?	i	·	-2.2
Cc1csc(NC(=O)CSc2ccc([N+](=O)[O-])cn2)n1	12.6µM*	2.7%	i	i	-0.2%	0.7
CCc1nc(SCC(=O)Nc2nc3c(s2)CCCC3)c2ccccc2n1	10µM*	-6.2%	i	i	-1.2%	1.9
Cc1ccccc1CN(C)CC(=O)NC(C)CCc1ccccc1 (stereo not given)	1.4%	3.2%	i	i	0.4%	-93.9*
CCCn1nc(NS(C)(=O)=O)c2cc3cccc(C)c3nc21	35.5µM*	16.0%	i	?	0.7%	-1.2
Cc1ccc(Nc2nc(NCc3ccco3)nc3nccnc23)cc1	·	-3.2%	·	·	·	·
COc1ccc(S(=O)(=O)Nc2cc(C)on2)cc1	7.2%	2.3%	i	i	-24.3%	-1.6
Cc1ccc(C(C)NC(=S)NCc2ccc(F)cc2)cc1C (stereo not given)	29.5%	9.2%	14.1µM*	i	-0.4%	3.0
CCCCOc1ccc(-c2nnc(-c3ccncc3)o2)cc1	20µM*	-5.5%	i	i	0.2%	1.4
O=C1N(CCCl)c2ccc(Br)cc2C12OCCO2	10µM*	3.4%	i	i	1.4%	-11.4
